# Where “and” joins values, the source holds several entries; their conditions need not be identical. Identical values can stand only once. The campaign covered roughly 370,000 compounds. About 2,300 (0.62%) were called active.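 The calls were made as follows: active = lowest replicate activation of at least 40%, so every replicate reaches that level; inactive = the rest.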 Only a selection was taken, and actives are over-represented in it overall. Where a structure was tested more than once in an assay, its records may differ in their call.
# Experiment: GLuc luminescence reporter in INS-1E cells, primary screen for activators of glucose-dependent secretion of insulin (AID 743287);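 also: 0% = median of neutral control wells and 100% = median of IBMX positive control wells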
# Settings: INS-1E GLuc reporter insulin secretion, 2-3 h, at 16.6 µM, stronger effect = higher value
row,SMILES,activation
1,COC(=O)[C@@H]1[C@@H](CO)[C@@H]2Cn3c(ccc(C4=CCCCC4)c3=O)[C@H]1N2CC1CC1,6.37% (inactive)
2,C=CCN1[C@@H]2CN(S(C)(=O)=O)C[C@H]1C2c1ccc(Br)cc1 (stereo not given in full),17.3% (inactive)
3,Clc1ccc([C@@H]2CC3CCC2N3)cn1 (stereo not given in full),-8.41% (inactive)
4,FC(F)(F)CN1CC2NC(C1)C2c1ccc(Br)cc1 (stereo not given),-10.5% (inactive)
5,COC(=O)C[C@@H]1CC[C@@H]2NC[C@@H](O)COC[C@H]2O1,7.25% (inactive)
6,COc1ccc(C(=O)C2CCCN(Cc3ccc(C)s3)C2)cc1OC (stereo not given),53.8% (active)
7,COC(=O)C[C@H]1CC[C@H]2NC[C@@H](O)COC[C@@H]2O1,44% (active) and 14.5% (inactive)
8,O=C(O)[C@H]1[C@H](CO)[C@H]2Cn3c(ccc(-c4ccccc4F)c3=O)[C@@H]1N2C(=O)c1cccnc1,19.1% (inactive)
9,C[C@@H]1CN([C@H](C)CO)C(=O)CCCn2cc(nn2)CO[C@@H]1CN(C)C(=O)Oc1cccc2ccccc12,-14.5% (inactive)
10,C/C=C/c1ccc(C2[C@@H]3CN(S(C)(=O)=O)C[C@H]2N3)cc1 (stereo not given in full),-6.54% (inactive)
11,CCC(C)NC1(c2ccccc2)CCCCC1 (stereo not given),12.2% (inactive)
12,COC(=O)[C@H]1[C@H](CO)[C@H]2Cn3c(ccc(C4=CCCC4)c3=O)[C@@H]1N2C(=O)CC1CC1,-1.71% (inactive)
13,COc1ccccc1CN1[C@@H](CO)[C@@H](c2ccccc2)C12CN(C(=O)Cc1ccccc1)C2,-6.56% (inactive)
14,CC(Cc1ccccc1)NCCC(c1ccccc1)c1ccccc1 (stereo not given),182% (active)
15,CC(C)Nc1nc(Cl)nc(NC(C)C)n1,50.3% (active)
16,COc1cccc(-c2ccc3n(c2=O)C[C@H]2[C@H](CO)[C@@H](C(=O)O)[C@@H]3N2C(=O)c2cnccn2)c1,14.6% (inactive)
17,O=C(O)[C@H]1[C@H](CO)[C@H]2Cn3c(cccc3=O)[C@@H]1N2C(=O)c1ccccc1,0.382% (inactive)
18,FC(F)(F)CN1CC2C(c3ccc(Br)cc3)C(C1)N2CC1CC1 (stereo not given),-3.91% (inactive)
19,CCN(CC)C(=O)[C@@H]1C=C2c3cccc4[nH]c(Br)c(c34)C[C@H]2N(C)C1,13.7% (inactive)
20,CC(=O)N1C[C@@H]2C(c3ccc(Br)cc3)[C@H](C1)N2C (stereo not given in full),27.1% (inactive) and -21.4% (inactive)
21,CC(Cc1ccccc1)NC=O (stereo not given),3.77% (inactive)
22,Cc1ccc(CN2CCCC(C(=O)c3ccc4c(c3)OCO4)C2)cc1C (stereo not given),-7.76% (inactive)
23,COc1ccc2c(c1)[C@@]13CCCCC1[C@@H](C2)NCC3 (stereo not given in full),8.42% (inactive)
24,COc1cccc(CN2CCCC(C(=O)c3ccccc3SC)C2)c1O (stereo not given),-0.167% (inactive)
25,CCCCCCCCCCCCn1ccc(=N)cc1,212% (active)

# Reference: PubChem BioAssay AID743287 (Broad Institute, 2014)
